Laboratory results taken from ChEMBL document CHEMBL3988442, “University of Dundee, Small-Polar-MMV Screening Library” (2021).
For some assays here: Entries with a potency or affinity are not part of this list.

Experiments:
Parameters in all cases: scale not given: direction of the effect not stated beside the values
[1] = biological target: Protein translocase subunit SecA (Escherichia coli (strain K12)) (UniProt P10408); test: Assay to Identify E. coli SecA ATPase Inhibitors; type: functional; conditions: 30 µM
[2] = biological target: T1, Ubiquitin-activating enzyme e1, putative (Leishmania donovani (strain BPK282A1)) (UniProt E9BSI1); test: Leishmania donovani Ubiquitin Activating Enzyme (LdE1); type: functional; conditions: 30 µM
T1 sequence (whole entry): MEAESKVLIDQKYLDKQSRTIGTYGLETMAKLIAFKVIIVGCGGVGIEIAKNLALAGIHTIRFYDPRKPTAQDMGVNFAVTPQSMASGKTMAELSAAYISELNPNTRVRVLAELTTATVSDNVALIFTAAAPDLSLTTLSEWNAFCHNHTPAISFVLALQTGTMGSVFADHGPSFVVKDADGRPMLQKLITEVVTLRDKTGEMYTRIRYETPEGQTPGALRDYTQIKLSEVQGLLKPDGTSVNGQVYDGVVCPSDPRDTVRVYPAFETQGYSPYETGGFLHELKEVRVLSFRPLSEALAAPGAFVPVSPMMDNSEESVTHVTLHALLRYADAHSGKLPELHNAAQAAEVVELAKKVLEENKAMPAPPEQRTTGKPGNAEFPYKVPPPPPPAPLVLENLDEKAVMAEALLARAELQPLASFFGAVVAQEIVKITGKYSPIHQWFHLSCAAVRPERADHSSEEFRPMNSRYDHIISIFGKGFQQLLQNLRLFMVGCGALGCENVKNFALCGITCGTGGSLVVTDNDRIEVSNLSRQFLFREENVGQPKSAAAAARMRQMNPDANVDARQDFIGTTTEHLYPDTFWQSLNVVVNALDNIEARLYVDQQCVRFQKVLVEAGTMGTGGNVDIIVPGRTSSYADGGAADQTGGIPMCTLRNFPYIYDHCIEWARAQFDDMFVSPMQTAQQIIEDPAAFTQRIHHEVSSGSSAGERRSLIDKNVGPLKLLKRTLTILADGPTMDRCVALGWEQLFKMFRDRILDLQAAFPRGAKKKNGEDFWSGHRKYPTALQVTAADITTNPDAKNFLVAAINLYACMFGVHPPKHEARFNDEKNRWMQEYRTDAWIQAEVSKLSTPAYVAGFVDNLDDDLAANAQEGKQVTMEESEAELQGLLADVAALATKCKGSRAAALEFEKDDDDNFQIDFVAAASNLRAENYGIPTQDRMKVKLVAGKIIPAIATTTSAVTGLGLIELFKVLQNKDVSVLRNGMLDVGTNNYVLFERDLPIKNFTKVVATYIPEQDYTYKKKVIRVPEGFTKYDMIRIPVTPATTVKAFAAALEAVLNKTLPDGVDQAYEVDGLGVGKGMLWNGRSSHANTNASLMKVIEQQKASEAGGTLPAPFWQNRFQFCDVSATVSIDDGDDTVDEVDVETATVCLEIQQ

[3] = biological target: AMP-activated protein kinase, AMPK (Homo sapiens) (UniProt P54646+O43741+P54619+Q9UGJ0+Q9Y478+Q13131+Q9UGI9); test: AMP-dependent Kinase enzyme assay. An in vitro enzyme assay that detects ADP turnover that is directly proportional to AMPK activity. This uses naive AMPK that is activated during the assay with MK-8722; type: functional; conditions: 30 µM
[4] = biological target: Sialic acid-binding Ig-like lectin 9 (Homo sapiens) (UniProt Q9Y336); test: Hs-Siglec9 ALPHAscreen SOP 20170721; conditions: 10 µM
[5] = test system: Trypanosoma cruzi; test: Trypanosoma cruzi phosphomannomutase and mannose-1-phosphate guanylyltransferase assay; type: functional; conditions: 10 µM
[6] = biological target: T2, Arginase-2, mitochondrial (Homo sapiens) (UniProt P78540); test: in vitro enzyme assay to detect the production of urea directly proportional to the activity of Arginase II; type: functional; conditions: 33.3 µM; further: in the data most compounds retested in dose-response had high values
T2 sequence (whole entry): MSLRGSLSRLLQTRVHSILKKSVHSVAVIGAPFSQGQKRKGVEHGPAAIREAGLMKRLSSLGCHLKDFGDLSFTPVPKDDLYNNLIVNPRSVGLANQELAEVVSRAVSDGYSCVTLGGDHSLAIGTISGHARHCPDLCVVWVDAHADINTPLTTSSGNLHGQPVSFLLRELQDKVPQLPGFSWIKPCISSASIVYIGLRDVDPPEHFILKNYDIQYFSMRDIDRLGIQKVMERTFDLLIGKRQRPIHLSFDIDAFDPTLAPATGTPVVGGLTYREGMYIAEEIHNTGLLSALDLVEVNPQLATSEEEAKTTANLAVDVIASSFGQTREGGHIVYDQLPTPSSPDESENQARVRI

[7] = biological target: T3, Proteasome subunit beta (Trypanosoma cruzi) (UniProt O96673); test: Trypanosoma cruzi proteasome chymotrypsin-like activity (TcProtChymo) assay.; further: in the data most compounds retested in dose-response had high values; type: functional; conditions: 9.37 µM
T3 sequence (whole entry): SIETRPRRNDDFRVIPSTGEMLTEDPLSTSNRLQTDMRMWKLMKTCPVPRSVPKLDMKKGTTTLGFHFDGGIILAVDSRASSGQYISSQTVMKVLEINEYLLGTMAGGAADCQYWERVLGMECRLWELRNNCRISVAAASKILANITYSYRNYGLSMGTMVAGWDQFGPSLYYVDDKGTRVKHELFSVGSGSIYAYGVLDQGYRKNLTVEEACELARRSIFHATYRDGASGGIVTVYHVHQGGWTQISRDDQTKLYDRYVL

[8] = organism: Homo sapiens; test: To identify inhibition of the IFN signalling (Jak-Stat) pathway via expression of an eGFP reporter gene under the control of an IFN-stimulated response element (ISRE) containing MxA promoter.; type: functional; conditions: 30 µM
[9] = biological target: T4, Tyrosyl-tRNA synthetase, putative (Trypanosoma cruzi (strain CL Brener)) (UniProt Q4DSP6); test: Trypanosoma cruzi tyrosyl tRNA synthetase (TcYRS) _High Tyrosine SOP; type: functional; conditions: 30 µM; further: in the data most compounds retested in dose-response had high values
T4 sequence (whole entry): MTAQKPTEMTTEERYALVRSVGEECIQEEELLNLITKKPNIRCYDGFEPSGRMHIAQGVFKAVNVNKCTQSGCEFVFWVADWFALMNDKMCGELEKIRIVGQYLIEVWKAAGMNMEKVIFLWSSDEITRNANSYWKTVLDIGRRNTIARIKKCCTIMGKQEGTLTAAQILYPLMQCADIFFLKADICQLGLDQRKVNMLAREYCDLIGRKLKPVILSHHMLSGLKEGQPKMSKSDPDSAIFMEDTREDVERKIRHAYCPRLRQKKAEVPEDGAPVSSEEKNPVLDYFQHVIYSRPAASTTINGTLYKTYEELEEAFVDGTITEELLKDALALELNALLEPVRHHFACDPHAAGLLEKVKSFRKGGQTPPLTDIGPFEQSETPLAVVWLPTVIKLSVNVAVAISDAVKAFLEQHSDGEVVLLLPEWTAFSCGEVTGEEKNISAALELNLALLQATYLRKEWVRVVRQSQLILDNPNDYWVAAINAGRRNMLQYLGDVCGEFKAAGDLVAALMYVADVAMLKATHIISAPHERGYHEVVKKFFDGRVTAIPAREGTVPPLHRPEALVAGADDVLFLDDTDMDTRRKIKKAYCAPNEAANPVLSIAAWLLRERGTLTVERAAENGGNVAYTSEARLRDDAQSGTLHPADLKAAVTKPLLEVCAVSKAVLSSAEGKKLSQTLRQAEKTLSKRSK

[10] = biological target: T4, Tyrosyl-tRNA synthetase, putative (Trypanosoma cruzi (strain CL Brener)); test: Trypanosoma cruzi tyrosyl tRNA synthetase (TcYRS) SOP; type: functional; conditions: 30 µM
[11] = biological target: Chromo domain-containing protein 1 (Saccharomyces cerevisiae (strain ATCC 204508 / S288c) (Baker's yeast)) (UniProt P32657); test: ScCHD-1 Enzyme Inhibition Assay; type: functional; conditions: 30 µM; further: in the data most compounds retested in dose-response had high values
Chain of Chromo domain-containing protein 1 (Saccharomyces cerevisiae (strain ATCC 204508 / S288c) (Baker's yeast)) (P32657 whole entry, the tested form may be a part): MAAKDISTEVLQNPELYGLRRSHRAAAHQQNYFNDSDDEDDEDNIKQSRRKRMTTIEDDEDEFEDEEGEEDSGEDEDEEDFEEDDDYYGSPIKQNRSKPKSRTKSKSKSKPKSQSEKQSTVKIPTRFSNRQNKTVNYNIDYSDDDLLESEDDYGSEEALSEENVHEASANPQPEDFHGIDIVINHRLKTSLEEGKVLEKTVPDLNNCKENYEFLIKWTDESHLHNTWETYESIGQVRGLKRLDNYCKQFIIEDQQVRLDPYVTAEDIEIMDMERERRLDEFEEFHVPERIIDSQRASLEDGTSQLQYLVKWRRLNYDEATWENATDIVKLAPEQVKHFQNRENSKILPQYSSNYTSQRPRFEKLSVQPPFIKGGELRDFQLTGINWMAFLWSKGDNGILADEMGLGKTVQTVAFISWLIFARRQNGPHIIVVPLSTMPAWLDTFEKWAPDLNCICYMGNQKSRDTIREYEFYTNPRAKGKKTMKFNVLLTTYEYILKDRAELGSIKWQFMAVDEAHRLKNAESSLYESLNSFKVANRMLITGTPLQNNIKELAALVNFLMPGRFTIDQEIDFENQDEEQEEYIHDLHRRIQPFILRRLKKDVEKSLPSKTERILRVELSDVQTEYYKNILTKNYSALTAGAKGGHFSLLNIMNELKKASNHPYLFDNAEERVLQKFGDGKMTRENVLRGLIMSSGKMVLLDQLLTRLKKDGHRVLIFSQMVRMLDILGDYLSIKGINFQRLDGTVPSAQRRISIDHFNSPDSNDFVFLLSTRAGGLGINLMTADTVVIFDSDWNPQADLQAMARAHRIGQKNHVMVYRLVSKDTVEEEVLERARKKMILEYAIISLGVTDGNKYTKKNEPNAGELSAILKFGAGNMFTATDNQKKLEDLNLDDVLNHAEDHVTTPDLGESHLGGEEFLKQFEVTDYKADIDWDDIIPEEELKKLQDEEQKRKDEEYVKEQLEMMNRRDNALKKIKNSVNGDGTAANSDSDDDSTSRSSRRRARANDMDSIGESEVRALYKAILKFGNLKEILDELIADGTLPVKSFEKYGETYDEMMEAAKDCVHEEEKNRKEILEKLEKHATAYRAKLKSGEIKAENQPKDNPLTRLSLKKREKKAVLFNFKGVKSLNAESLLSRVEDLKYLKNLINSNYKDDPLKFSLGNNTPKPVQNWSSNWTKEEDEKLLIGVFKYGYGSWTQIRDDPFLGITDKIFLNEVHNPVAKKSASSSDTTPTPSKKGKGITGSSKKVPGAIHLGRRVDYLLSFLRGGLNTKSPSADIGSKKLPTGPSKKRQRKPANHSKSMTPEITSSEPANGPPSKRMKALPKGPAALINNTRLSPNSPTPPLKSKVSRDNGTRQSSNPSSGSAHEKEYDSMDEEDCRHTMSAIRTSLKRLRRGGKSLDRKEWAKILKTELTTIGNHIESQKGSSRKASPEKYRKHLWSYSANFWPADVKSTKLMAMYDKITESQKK

Chain of Sialic acid-binding Ig-like lectin 9 (Homo sapiens) (Q9Y336 whole entry): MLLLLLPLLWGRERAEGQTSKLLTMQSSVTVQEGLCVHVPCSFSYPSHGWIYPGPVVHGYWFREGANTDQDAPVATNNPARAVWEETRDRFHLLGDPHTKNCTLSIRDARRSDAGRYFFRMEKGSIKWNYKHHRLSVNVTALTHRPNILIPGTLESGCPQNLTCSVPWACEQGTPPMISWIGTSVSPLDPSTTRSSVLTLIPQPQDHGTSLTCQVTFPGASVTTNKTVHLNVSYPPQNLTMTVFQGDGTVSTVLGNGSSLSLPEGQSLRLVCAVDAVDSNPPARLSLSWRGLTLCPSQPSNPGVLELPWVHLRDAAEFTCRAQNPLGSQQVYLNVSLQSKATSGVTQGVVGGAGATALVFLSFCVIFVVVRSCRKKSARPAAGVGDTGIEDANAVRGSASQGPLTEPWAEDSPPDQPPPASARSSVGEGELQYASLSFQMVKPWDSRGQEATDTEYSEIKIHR
Chain of Protein translocase subunit SecA (Escherichia coli (strain K12)) (P10408 whole entry): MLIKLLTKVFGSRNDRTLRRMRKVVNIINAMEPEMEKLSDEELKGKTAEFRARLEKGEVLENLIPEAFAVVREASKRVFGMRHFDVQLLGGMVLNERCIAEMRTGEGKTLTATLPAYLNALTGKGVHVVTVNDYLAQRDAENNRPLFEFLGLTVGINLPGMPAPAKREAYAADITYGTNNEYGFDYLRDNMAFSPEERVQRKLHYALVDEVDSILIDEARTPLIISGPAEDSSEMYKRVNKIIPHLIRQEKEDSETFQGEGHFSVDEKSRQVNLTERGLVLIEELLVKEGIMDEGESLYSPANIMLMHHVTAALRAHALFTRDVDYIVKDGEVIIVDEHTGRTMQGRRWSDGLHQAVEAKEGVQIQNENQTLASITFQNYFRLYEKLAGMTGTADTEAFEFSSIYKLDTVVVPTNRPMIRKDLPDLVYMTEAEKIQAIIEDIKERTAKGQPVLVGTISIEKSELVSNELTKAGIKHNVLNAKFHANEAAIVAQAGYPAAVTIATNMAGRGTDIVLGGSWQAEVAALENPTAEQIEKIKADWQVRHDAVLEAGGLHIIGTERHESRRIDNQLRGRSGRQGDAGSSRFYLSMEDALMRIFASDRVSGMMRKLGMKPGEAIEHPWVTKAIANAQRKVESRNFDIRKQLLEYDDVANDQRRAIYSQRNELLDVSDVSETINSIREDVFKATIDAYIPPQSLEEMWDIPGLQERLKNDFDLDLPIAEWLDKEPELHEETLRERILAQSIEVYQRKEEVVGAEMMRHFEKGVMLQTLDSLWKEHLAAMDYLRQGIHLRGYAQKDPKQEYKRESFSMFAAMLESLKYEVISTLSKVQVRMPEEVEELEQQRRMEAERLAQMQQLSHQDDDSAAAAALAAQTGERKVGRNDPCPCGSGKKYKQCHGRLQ

Row | SMILES | Percent Effect [1] | Percent Effect [2] | Percent Effect [3] | Percent Effect [4] | Percent Effect [5] | Percent Effect [6] | Percent Effect [7] | Percent Effect [8] | Percent Effect [9] | Percent Effect [10] | Percent Effect [11]
1 | CN1N=C(C(=O)N(Cc2ccco2)C2CC2)CCC1=O | -3.94% | 0% | 7.53% | 0.679% | 1.46% | -1.18% | 9.49% | 4.75% | 4.25% | 5.2% | 8.43%
2 | Cc1ccc(CN2CCC3(CC2)OC(C(=O)N(C)C)c2ccccc23)o1 (stereo unspecified) | -0.000759% | 4% | -1.87% | -0.475% | -10.2% | -8.63% | 14.6% | 2.54% | 4.23% | 0% | -8.66%
3 | c1cncc(-c2ccc3c(c2)C2(CC3)CCN(c3nncs3)CC2)c1 | -0.421% | 0% | 3.46% | 8.96% | 5.56% | 1.6% | 14.5% | 47.4% | 14.6% | 8.64% | 2.02%
4 | COc1cccc2c1OCC(C(=O)N(C)CCCc1cnn(C)c1)C2 (stereo unspecified) | -3.02% | 0% | -14.1% | -2.21% | -6.27% | 3.64% | 4.79% | 12.6% | 0% | 7.5% | -4.59%
5 | c1cnc(-c2nc(CN3CCC(c4ccn[nH]4)CC3)cs2)nc1 | -1.4% | 13.5% | -30.2% | 15% | 2.32% | 1.66% | 2.15% | -0.446% | 7.92% | 23.2% | -3.65%
6 | CCOC(C)c1nc(CN2CCC(CNC(C)=O)CC2)cs1 (stereo unspecified) | -1.27% | 0% | -5.03% | 0.273% | 1.93% | -2.86% | 8.97% | -19.2% | -0.529% | -2.44% | -2.65%
7 | CCN1CCC(NC(=O)CN2CCc3c(ncn3C)C2)CC1 | -4.55% | 6.33% | -3.84% | -0.206% | -3.59% | 6.24% | 9.43% | 10.1% | -7.29% | 0% | -5.67%
8 | CC(C)Cc1noc(CN(C)C(=O)C2COc3ccccc3C2)n1 (stereo unspecified) | -3.93% | 5.2% | -1.17% | 6.48% | -0.0983% | -27.6% | 14.3% | -9.36% | -1.07% | 13.6% | 0.431%
9 | Cc1noc(C)c1CN1CCN(Cc2ccncc2)c2ncccc2C1 | -3.04% | 8% | 4.68% | 2.81% | -6.5% | -1.17% | 2.56% | 16.7% | 7.45% | 8.97% | -0.129%
10 | CCc1nccn1C1CCCN(C(=O)Cc2cn3ccccc3n2)C1 (stereo unspecified) | -4.36% | 8.86% | -1.52% | -5.05% | 3.18% | -1.5% | 13.2% | 17.9% | -1.04% | 10.1% | -29%
11 | CC(C)C(C)NC(=O)Nc1ccc(CS(C)(=O)=O)cc1 (stereo unspecified) | -5.9% | 5.26% | 7.91% | 3.79% | 4.77% | -14.2% | 15.6% | 12.9% | -5.32% | 10.4% | -1.16%
12 | CCC(NC(=O)C1CCN(S(=O)(=O)N(C)C)CC1)c1ccc(C)c(C)c1 (stereo unspecified) | 0.26% | 0% | 0.886% | 1.28% | -2.46% | 19.3% | 8.82% | -10.2% | -2.15% | 1.24% | -0.385%
13 | CCc1nccn1C1CCCN(C(=O)c2cnn3ccc(C)nc23)C1 (stereo unspecified) | -3.42% | -2.7% | -5.57% | 1.51% | -0.283% | -2% | 4.5% | 4.32% | 5.42% | -6.17% | -7.37%
14 | CCC(=O)N1CCC2(CC1)COc1ccccc1S(=O)(=O)N(C)C2 | -4.24% | 16.2% | -6.69% | 20.9% | 1.27% | 2.23% | 9.7% | 7.17% | 7.53% | 18.5% | -11.2%
15 | CNc1nc(C)c(C(=O)N2CCCCC2CN2CCCCCC2)s1 (stereo unspecified) | -4.61% | 21.3% | -1.92% | 0.892% | 3.74% | -1.63% | 8.72% | -1.85% | 11.7% | 19.2% | -9.37%
16 | NC(=O)c1ccc(N2CCCCC2)c(NC(=O)c2cc(Br)ccc2F)c1 | -3.67% | 7.79% | 2.61% | 8.24% | 0.295% | -16.6% | 14.8% | 1.93% | 4.3% | 6.17% | 24.8%
